# The list is not random: actives were taken first. Their share in the collection is about 11%.
# HCV inhibitor = blocks hepatitis C virus | Huh7.5.1 HCVcc-Cre infection, luciferase reporter, 44 h | Potency, µM (highest dose often 41.8 µM), actives largely listed as inhibitors | hit rate 3.4% among 340,000
#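 Luciferase read-out (15 sec integration) after a 15 min room-temperature substrate step quantifies HCVcc-Cre infection. Cells, 1,000 per well, had compound added 4 h post-plating, then virus at ~0.5 moi, and were cultured 44 h.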
# NS1 inh = influenza NS1 inhibition. Potency, µM (series often up to 46.1 µM). hit rate 0.4% among 270,000; calls by dose curve; also: actives are rising curves; nearly all actives have a fitted effect of over 50% in size
#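 Growth recovery, yeast-based: influenza A NS1 expressed in S. cerevisiae causes slow growth, and suppressors are detected by OD600. The parent strain without NS1 is used as positive control.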
# Pf growth 96h = P. falciparum growth inhibition at 96 hours; P. falciparum luciferase reporter growth, 96 h; hit rate 6.9% among 320,000; Potency, µM (highest dose often 28.7 µM), hits mostly inhibitors; AID 504834
#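 Delayed-death screen, second-generation endpoint: infected erythrocytes, 2% hematocrit, 0.05% parasitemia final; 96 hours at 37 C, 5% CO2; luciferase detection reagent; luminescence decrease equals reduced growth.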
# Vaccinia Venus = vaccinia inhibition (Venus reporter); Vaccinia virus Venus reporter expression, fluorescence; Potency, µM (titrated, usually from 36.5 µM), actives largely listed as inhibitors; hit rate 0.46% among 330,000; AID 720580; calls by dose curve; tested in A549 cells; also: nearly all actives have a fitted effect of over 30% in size
# Vaccinia mCherry = vaccinia inhibition (mCherry reporter). Vaccinia virus mCherry reporter infection, fluorescence. hit rate 0.63% among 310,000. Potency, µM (series often up to 36.5 µM), usual class: inhibitors; calls by dose curve; tested in A549 cells; also: nearly all actives have a fitted effect of over 35% in size
# Pf growth 48h = inhibits P. falciparum growth in the first generation, 48 h. P. falciparum luciferase growth in erythrocytes, 48 h. Potency, µM (doses to about 28.7 µM), usual class: inhibitors. hit rate 5.9% among 310,000
#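 In quantitative HTS format, infected erythrocytes bearing luciferase-reporter parasites were treated for a single generation at 37 C. Luminescence after adding detection reagent served as the growth measure.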
# Numbers stand for hits; – = inactive; ? = inconclusive; · = no result shown; [ ] = dose if it differs, or a comment. Unless noted, calls follow the shape of the dose curve; as a rule, active = well fitted inhibition curve with a large enough effect; inconclusive = small, poorly fitted or top-dose-only effect, or another doubt; inactive = no such curve, though single readings can be large or run the other way.
SMILES,HCV inhibitor,NS1 inh,Pf growth 96h,Vaccinia Venus,Vaccinia mCherry,Pf growth 48h
Cc1cc(N/N=C/c2ccc(N(C)C)cc2)nc(NCc2ccccc2)n1,?,–,?,·,·,?
CCC1CN(C(=O)N2CCC(C(=O)Nc3ccccc3OC)CC2)c2ccccc2O1 (stereo not given),?,–,?,–,–,?
O=C1NCCN(Cc2ccc(Cl)c(F)c2)C1CC(=O)N1CCc2ccccc2C1 (stereo not given),–,–,–,–,–,–
Cc1nc(SCC(=O)NC(C)(C#N)C2CC2)c2c(-c3cccs3)csc2n1 (stereo not given),10µM,–,?,–,–,–
Cc1c(NC(=O)C(C)Sc2nc(N)cc(=O)[nH]2)c(=O)n(-c2ccccc2)n1C (stereo not given),–,·,–,·,·,–
CCCC(=O)Nc1cccc(NC(=O)c2ccc3c(c2)OCCO3)c1,?,–,?,–,–,–
Cc1cc(C)cc(OCC(=O)N2CCCCCC2)c1,–,–,·,–,–,–
CCOc1ccc(CNC(=O)c2ccc(Sc3ccc(Cl)cc3)c(NC(C)=O)c2)cc1,–,–,?,?,?,–
COc1ccccc1NC(=O)CC(c1ccc(OC(C)C)cc1)c1ccccc1OC (stereo not given),11µM,–,?,–,–,–
COc1ccccc1COCC(O)CNCCc1ccc(C(F)(F)F)cc1 (stereo not given),?,–,?,·,·,?
Fc1ccc(Sc2nc(-c3ccccc3)nnc2C(F)(F)F)cc1,–,–,13µM,–,–,8.3µM
O=S(=O)(NCC(c1ccc2c(c1)OCO2)N1CCN(c2ccccc2)CC1)c1ccccc1 (stereo not given),–,·,?,–,–,7.4µM
Cc1cc(C)n(CCC(=O)N/N=C/c2c(O)ccc3ccccc23)n1,?,–,?,·,·,6.57µM
O=[N+]([O-])c1ccc(-c2nc(NCC3CCCO3)c3ccccc3n2)cc1 (stereo not given),?,–,?,?,–,?
CCN(CC)C(=O)COc1ccc(/C=N/NC(=O)c2cc(-c3ccccc3OC)nc3ccccc23)cc1OC,–,·,·,–,–,·
O=C(NCC[C@H]1CC[C@H](NS(=O)(=O)c2ccc(F)cc2)[C@@H](CO)O1)c1ccc2c(c1)OCO2,·,·,·,–,–,·
CN(C)c1cc2c(c(N(C)C)c1)C(=O)c1ccccc1C2=O,?,–,4.1µM,?,–,?
COc1ccc(OC)c(S(=O)(=O)NCCc2cn3ccsc3n2)c1,–,–,–,–,–,–
CCc1c(O)cc2n(c1=O)-c1ccc(Cl)cc1C2(C)C,–,–,–,–,–,12µM
Cc1ccc(N2CC(C)Cn3c2nc2c3c(=O)n(CC(=O)OCc3ccccc3)c(=O)n2C)cc1C (stereo not given),–,–,10µM,·,·,?
O=S(=O)(c1ccccc1)N1CCN(C2CCN(Cc3ccccc3)CC2)CC1,?,–,–,–,·,0.104µM
CC1CN(S(=O)(=O)c2cccc(C(=O)Nc3cc(Cl)ccc3N3CCOCC3)c2)CC(C)O1 (stereo not given),?,·,9.3µM,·,·,9.3µM
Fc1ccc(C2Nc3cccc4cccc(c34)N2)cc1,–,–,–,–,?,?
CC(C)C(=O)NC(c1ccccc1Cl)c1c(O)ccc2ccccc12 (stereo not given),–,–,4.7µM,·,·,9.3µM
COc1ccc(/C=N/Nc2nc(-c3cccnc3)nc3ccccc23)cc1OC,–,–,?,–,–,6.6µM
SMILES,HCV inhibitor,NS1 inh,Pf growth 96h,Vaccinia Venus,Vaccinia mCherry,Pf growth 48h
Cc1ccccc1CSCC(=O)NC(=O)NCc1ccco1,–,–,6.6µM,–,–,–
NC(=O)c1cc(S(=O)(=O)N2CCCCC2)cs1,–,–,–,–,–,–
CCC(=O)Nc1cc(C(=O)N2CCC3(CC2)OCCO3)ccc1S(=O)(=O)c1ccc(C)cc1,–,–,3.7µM,–,·,–
O=C(C1=C[C@H](C2CC2)C[C@H](OCCCCO)O1)N1CCN(Cc2ccc3c(c2)OCO3)CC1,–,–,?,–,–,?
Cc1csc(NC(=O)c2ccccc2O)n1,–,–,–,–,·,–
N#C/C(=C\c1cn(-c2ccccc2)nc1-c1cccnc1)c1nnc2n1CCCCC2,–,–,8.3µM,·,·,·
COc1ccc(OCC(=O)Nc2ccc(OC)c(S(=O)(=O)N3CCCCC3)c2)cc1,10µM,·,–,?,?,–
Oc1ccc(CNc2cccc(C(F)(F)F)c2)c2cccnc12,·,·,?,·,·,10µM
Cc1c(C(=O)Nc2ccc(-c3nnc4n3CCCCC4)cc2)oc2c1ccc1ccccc12,–,–,?,?,14.1µM,?
COc1ccc2c(C)cc(=O)oc2c1C,–,–,5.9µM,–,–,·
Cc1[nH]c2ccccc2c1C(=O)C(=O)N1CC(C)OC(C)C1 (stereo not given),–,–,?,–,–,?
Cc1ccc(CNC(=O)C2CCC(=O)N(CCc3ccc(Cl)cc3)C2)cc1 (stereo not given),–,–,9.3µM,–,–,–
COc1ccc(C(CNC(=O)c2ccc(-c3nc4ccccc4s3)o2)N2CCCC2)cc1 (stereo not given),?,·,10µM,·,·,7.4µM
CCOC(=O)C(=O)NCC(c1cccs1)S(=O)(=O)c1ccc(C)cc1 (stereo not given),–,·,?,–,–,–
COc1cccc(NC(=O)Cn2c(=O)n(CCC(=O)NC3CCN(Cc4ccccc4)CC3)c(=O)c3ccccc32)c1,?,–,14.7µM,–,–,?
Cc1cc(NCCCn2ccnc2)n2ncc(-c3ccccc3)c2n1,–,–,–,?,·,–
Cn1c(-c2ccccc2)cnc1NCc1cccc([N+](=O)[O-])c1,–,–,–,·,·,–
O=C(CSc1ncn[nH]1)Nc1nnc(-c2ccccc2)s1,–,–,–,–,–,·
Cc1ccc(/C(C#N)=C/c2cccc([N+](=O)[O-])c2)cc1,·,–,·,·,·,·
COc1ccc(NC2=CC(c3ccc(OC)c(OC)c3)N(c3ccc(OC)cc3)C2=O)cc1 (stereo not given),?,8.9µM,?,–,–,?
Clc1ccc(OCc2nn3c(-c4ccco4)nnc3s2)cc1,–,–,–,–,–,14.7µM
Cc1ncccc1C(=O)N1CCCC(CCC(=O)N2CCN(c3ccccn3)CC2)C1 (stereo not given),–,?,–,·,·,–
CCOC(=O)C1=C(C)NC2=C(C(=O)CC(c3ccc(OC)c(OC)c3)C2)C1c1ccc(C)o1 (stereo not given),13µM,–,?,–,–,1.2µM
COc1ccccc1N1CCN(C(CNS(=O)(=O)c2cc(F)ccc2F)c2cccnc2)CC1 (stereo not given),–[0.335 µM],–,?,·,·,?
CCn1ncc(/C=N/N=C2\CCC3C4CCc5cc(O)ccc5C4CCC23C)c1C (stereo not given),–,–,1.65µM,–,·,·
Cc1ccc(S(=O)(=O)N2c3ccccc3NC(=O)CC2C)cc1 (stereo not given),–,–,–,·,·,?
Cc1cccc(CSc2nc3sc(C)c(C)c3c(=O)n2Cc2ccco2)c1,–,–,·,·,·,15µM
OC(c1ccccc1)c1ccncc1 (stereo not given),–,·,–,–,–,–
COc1ccccc1N1CCN(C(=O)c2cccc(N3C(=O)NC4CC3(C)Oc3c(OC)cccc34)c2)CC1 (stereo not given),–,–,–,·,·,?

# From PubChem BioAssay
